Here are results for 23 molecules from PubChem BioAssay (EPA / NIEHS).

Results filed as inconclusive are left out. Activity calls are given as the source filed them. The calls were made as follows, unless noted: active = hit-call score of the fitted dose curve at least 0.9, where 1 is the maximum; inactive = score below 0.9.

A short description of one experiment: CCTE_Shafer_MEA_dev_bursting_electrodes_number: CCTE's Neural Network Formation Assay for Number of Bursting Electrodes, Shafer Lab (AID 2284043; active = hit-call score of the fitted dose curve at least 0.9, where 1 is the maximum;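 as to AC50: potency is for loss of bursting electrodes relative to DMSO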). In outline:
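Read-out is the per-well number of electrodes bursting at least once every 2 minutes, recorded on days 5, 7, 9 and 12 and collapsed by trapezoidal area under the curve. Cultures were primary rat cortical neurons on MEA plates, treated continuously from plating.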
Consider `FC(F)(F)C(F)(F)CNCC(F)(F)C(F)(F)F`, for which the molecule was classed as inactive.

For `FC(F)(F)C(F)(F)C(F)(F)C(F)(F)C(F)(F)CCI`, the AC50 (commonly the concentration giving half of the maximal activity seen) was 0.822 µM (active).

On to `CC(C)(C)C(=O)CC(=O)C(F)(F)C(F)(F)C(F)(F)F`, for which the AC50 was 15 µM (active).

In the case of `C=CC(=O)OCC(F)(F)C(F)(F)C(F)(F)C(F)(F)COC(=O)C=C`, the AC50 was 2.08 µM (active).

With `N=C(N)C(F)(F)C(F)(F)C(F)(F)C(F)(F)C(F)(F)C(F)(F)C(F)(F)F`, the result was inactive.

Consider `O=S(=O)(OCC(F)F)C(F)(F)F`, for which the outcome was inactive.

Turning to `O=C(O)C=C(C(F)(F)F)C(F)(F)F`, the molecule was called inactive.

In the case of `OC[C@@H](O)[C@@H](O)[C@H](O)[C@@H](O)CO`, the outcome was inactive.

For `CC(CCl)OP(=O)(OC(C)CCl)OC(C)CCl` (stereo unspecified), the result was inactive.

Take `O=C(O)C(F)(F)C(F)(F)C(F)F`: the molecule was called inactive.

Regarding `O=C(O)C(F)(F)C(F)(F)C(F)(F)C(F)(F)C(F)(F)C(F)(F)C(F)(F)C(F)(F)Cl`, the molecule was classed as inactive.

Consider `OCC(F)(F)C(F)(F)C(F)(F)F`, for which the molecule was called inactive.

As for `O=C(O)C(F)(F)C(F)(F)C(F)(F)F`, the molecule was called inactive.

Turning to `OCC(F)(F)C(F)(F)C(F)(F)C(F)(F)C(F)(F)C(F)F`, the call was inactive.

Turning to `O=P(O)(O)OCCC(F)(F)C(F)(F)C(F)(F)C(F)(F)C(F)(F)C(F)(F)F`, the AC50 is 0.1 µM (active).

Another experiment is described as follows: CCTE_Shafer_MEA_dev_per_burst_interspike_interval: CCTE's Neural Network Formation Assay for Burst Interspike Interval, Shafer Lab (AID 2284044).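 Also: mean spike spacing inside bursts as AUC over recordings on days 5 7 9 12.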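 As to AC50: potency for a decrease of within-burst interspike interval below DMSO level.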 In outline:
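Mean interspike interval within single-electrode bursts, averaged over bursting electrodes, from rat cortical cultures on MEA plates recorded on days 5, 7, 9 and 12. Continuous compound exposure from plating; trapezoidal AUC fitted downward relative to DMSO.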
As for `FC(F)(F)C(F)(F)CNCC(F)(F)C(F)(F)F`, the molecule was classed as inactive.

Regarding `O=S(=O)(OCCOC(F)(F)F)C(F)(F)F`, the call was inactive.

Turning to `FC(F)(F)C(F)(F)C(F)(F)C(F)(F)C(F)(F)CCI`, the result was inactive.

With `CC(C)(C)C(=O)CC(=O)C(F)(F)C(F)(F)C(F)(F)F`, the result was inactive.

Regarding `FC(F)(F)C(F)(F)C(F)(F)C(F)(F)C(F)(F)C(F)(F)CC1CO1` (stereo unspecified), the molecule was called inactive.

`C=CC(=O)OCC(F)(F)C(F)(F)C(F)(F)C(F)(F)COC(=O)C=C`: the AC50 is 4.18 µM (active).

As to `N=C(N)C(F)(F)C(F)(F)C(F)(F)C(F)(F)C(F)(F)C(F)(F)C(F)(F)F`, the outcome was inactive.

With `O=S(=O)(OCC(F)F)C(F)(F)F`, the result was inactive.

For the molecule `O=C(O)C=C(C(F)(F)F)C(F)(F)F`, the molecule was called inactive.

Regarding `OC[C@@H](O)[C@@H](O)[C@H](O)[C@@H](O)CO`, the molecule was classed as inactive.

For `CC(CCl)OP(=O)(OC(C)CCl)OC(C)CCl` (stereo unspecified), the call was inactive.

For the molecule `OCC(F)(F)C(F)(F)C(F)(F)C(F)F`, the molecule was called inactive.

For `O=C(O)C(F)(F)C(F)(F)C(F)F`, the result was inactive.

On to `O=C(O)C(F)(F)C(F)(F)C(F)(F)C(F)(F)C(F)(F)C(F)(F)C(F)(F)C(F)(F)C(F)(F)C(F)F`, for which the result was inactive.

Regarding `O=C(O)C(F)(F)C(F)(F)C(F)(F)C(F)(F)C(F)(F)C(F)(F)C(F)(F)C(F)(F)Cl`, the outcome was inactive.

In the case of `OCC(F)(F)C(F)(F)C(F)(F)F`, the call was inactive.

Take `O=C(O)C(F)(F)C(F)(F)C(F)(F)F`: the call was inactive.

With `COC(=O)CCC(F)(F)C(F)(F)C(F)(F)C(F)(F)F`, the call was inactive.

For the molecule `OCC(F)(F)C(F)(F)C(F)(F)C(F)(F)C(F)(F)C(F)F`, the call was inactive.

Regarding `OCCCC(F)(F)C(F)(F)C(F)(F)F`, the result was inactive.

Consider `Cc1ccc(S(=O)(=O)OCC(F)(F)C(F)(F)C(F)(F)C(F)(F)C(F)(F)C(F)F)cc1`, for which the molecule was called inactive.

Take `O=P(O)(O)OCCC(F)(F)C(F)(F)C(F)(F)C(F)(F)C(F)(F)C(F)(F)F`: the molecule was classed as inactive.

Turning to `NC(=O)C(F)(F)C(F)(F)C(F)(F)C(F)(F)F`, the molecule was called inactive.

A further experiment in a line: CCTE_Shafer_MEA_dev_burst_duration_mean: CCTE's Neural Network Formation Assay for Mean Burst Duration, Shafer Lab (AID 2284045).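 As to AC50: curve fitted for loss meaning shorter burst duration than DMSO.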 In outline:
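Read-out: average first-to-last-spike interval within single-electrode bursts, averaged over bursting electrodes per well, then summarised as area under the curve across days 5, 7, 9 and 12. Developing rat cortical networks were exposed from day 0.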
Consider `FC(F)(F)C(F)(F)CNCC(F)(F)C(F)(F)F`, for which the molecule was classed as inactive.

`O=S(=O)(OCCOC(F)(F)F)C(F)(F)F`: the result was inactive.

For `FC(F)(F)C(F)(F)C(F)(F)C(F)(F)C(F)(F)CCI`, the outcome was inactive.

In the case of `CC(C)(C)C(=O)CC(=O)C(F)(F)C(F)(F)C(F)(F)F`, the result was inactive.

For `FC(F)(F)C(F)(F)C(F)(F)C(F)(F)C(F)(F)C(F)(F)CC1CO1` (stereo unspecified), the call was inactive.

As for `C=CC(=O)OCC(F)(F)C(F)(F)C(F)(F)C(F)(F)COC(=O)C=C`, the half-maximal activity concentration (AC50) is 2.87 µM (active).

In the case of `N=C(N)C(F)(F)C(F)(F)C(F)(F)C(F)(F)C(F)(F)C(F)(F)C(F)(F)F`, the outcome was inactive.

Regarding `O=S(=O)(OCC(F)F)C(F)(F)F`, the molecule was classed as inactive.

Turning to `O=C(O)C=C(C(F)(F)F)C(F)(F)F`, the molecule was called inactive.

For the molecule `OC[C@@H](O)[C@@H](O)[C@H](O)[C@@H](O)CO`, the outcome was inactive.

As to `CC(CCl)OP(=O)(OC(C)CCl)OC(C)CCl` (stereo unspecified), the result was inactive.

`OCC(F)(F)C(F)(F)C(F)(F)C(F)F`: the molecule was called inactive.

As for `O=C(O)C(F)(F)C(F)(F)C(F)F`, the molecule was called inactive.

For `O=C(O)C(F)(F)C(F)(F)C(F)(F)C(F)(F)C(F)(F)C(F)(F)C(F)(F)C(F)(F)C(F)(F)C(F)F`, the molecule was called inactive.

As for `O=C(O)C(F)(F)C(F)(F)C(F)(F)C(F)(F)C(F)(F)C(F)(F)C(F)(F)C(F)(F)Cl`, the result was inactive.

Turning to `OCC(F)(F)C(F)(F)C(F)(F)F`, the molecule was classed as inactive.

With `O=C(O)C(F)(F)C(F)(F)C(F)(F)F`, the result was inactive.

Turning to `COC(=O)CCC(F)(F)C(F)(F)C(F)(F)C(F)(F)F`, the outcome was inactive.

With `OCC(F)(F)C(F)(F)C(F)(F)C(F)(F)C(F)(F)C(F)F`, the result was inactive.

Turning to `OCCCC(F)(F)C(F)(F)C(F)(F)F`, the outcome was inactive.

With `Cc1ccc(S(=O)(=O)OCC(F)(F)C(F)(F)C(F)(F)C(F)(F)C(F)(F)C(F)F)cc1`, the result was inactive.

In the case of `O=P(O)(O)OCCC(F)(F)C(F)(F)C(F)(F)C(F)(F)C(F)(F)C(F)(F)F`, the call was inactive.

In the case of `NC(=O)C(F)(F)C(F)(F)C(F)(F)C(F)(F)F`, the call was inactive.
